Bioassay records deposited in PubChem BioAssay by National Center for Advancing Translational Sciences (NCATS).
A selection: hits, their analogues and other compounds. The true share with any hit is near 2.4%.
AmpC nodet inh: blocks E. coli AmpC beta-lactamase in absence of detergent; P00811; AmpC nitrocefin hydrolysis, absorbance 480 nm, no detergent; AID 585; Potency, µM (titrated, usually from 28.7 µM), for inactives: at the highest dose activity change, negative = inhibition; 71,000 compounds, 1.8% hits; also: % of control where 0% means no effect
Target sequence (P00811 whole entry, looked up): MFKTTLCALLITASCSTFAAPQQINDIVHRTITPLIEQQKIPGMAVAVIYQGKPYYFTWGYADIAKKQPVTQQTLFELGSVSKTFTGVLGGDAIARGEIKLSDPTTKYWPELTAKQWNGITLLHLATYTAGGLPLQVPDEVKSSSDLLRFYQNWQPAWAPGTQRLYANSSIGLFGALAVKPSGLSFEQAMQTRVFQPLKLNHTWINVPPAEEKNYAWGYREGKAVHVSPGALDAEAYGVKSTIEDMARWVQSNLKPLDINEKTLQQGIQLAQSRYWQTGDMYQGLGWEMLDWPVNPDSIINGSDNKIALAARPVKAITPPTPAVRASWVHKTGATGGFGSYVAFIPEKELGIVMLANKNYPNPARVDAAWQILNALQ
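AmpC in 20 mM phosphate buffer pH 7.0 was preincubated 15 min at room temperature with compounds. Nitrocefin (800 uM stock) was then added and hydrolysis followed at 480 nm every 20 s for 4 min.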
Anthrax LT inh: anthrax lethal toxin internalization inhibition | Cells, anthrax lethal toxin internalization, FRET ratio (460/530) | Potency, µM (titrated, usually from 40 µM), for the others: top-dose activity change, negative = inhibition, most hits filed as inhibitors | 70,000 compounds, 0.67% hits; also: % is scaled to controls: 0 for no effect and ±100 for the full control effect; nearly all actives have a fitted effect of over 50% in size
SmPrx2 inh: Schistosoma mansoni Prx2 inhibition; S. mansoni Prx2 activity coupled to TGR/GSH (TGR is thioredoxin glutathione reductase), NADPH fluorescence loss, qHTS; Potency, µM; 65,000 compounds, 0.07% hits; AID 448
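Purified S. mansoni TGR and Prx2 in pH 7.4 phosphate buffer with EDTA and Tween-20 were preincubated with compounds for 15 min. Further NADPH/GSH was added, then a 2.5 mM H2O2 aliquot initiated turnover, followed kinetically by NADPH fluorescence.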
AmpC inh det: inhibitors of E. coli AmpC beta-lactamase with detergent; P00811; purified AmpC, nitrocefin hydrolysis with detergent; Potency, µM (doses to about 28.7 µM), for the others: at the top dose activity change, negative = inhibition; 71,000 compounds, 0.09% hits; AID 584; active = well fitted curve in the direction sought with a large enough effect; inconclusive = small, poorly fitted or top-dose-only effect; also: % is scaled to controls: 0 for no effect and ±100 for the full control effect
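E. coli AmpC (5.3 nM) in 20 mM phosphate pH 7.0 with 0.01% Triton X-100, preincubated 15 min RT with compound; nitrocefin (2 uL of 800 uM stock) hydrolysis followed by 480 nm absorbance every 20 s over 4 min.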
* = called active by the depositor; ? = inconclusive; . = not tested or not shown; [ ] = remark or other dose. Unless noted, calls follow the shape of the full dose curve. Potency is read from the fitted curve at half-maximal effect.

SMILES	AmpC nodet inh	Anthrax LT inh	SmPrx2 inh	AmpC inh det
Cn1c(C(=O)N2CCN(c3ccc(Cl)cc3)CC2)cc2c(=O)n(C)c3ccccc3c21	3.98µM*[single pt active]	-25.2%	>57	9.8%
O=C(Cn1nc(Cc2ccncc2)c2ccccc2c1=O)N1CCc2ccccc2C1	3.98µM*[single pt active]	-1.5%	>57	10.8%
COc1ccc(OC)c(S(=O)(=O)n2ccnc2)c1	7.7%	9.5%	>57	12.5%
CO[C@H]1COC(=O)[C@@H](C)COC(=O)[C@H](C)NC(=O)C/C=C\[C@H]1C	.	0.4%[1.6 µM]	.	.
COc1ccc(Cl)cc1NC(=O)CSc1ncnc2c1oc1ccccc12	12.6µM*[single pt active]	?	>57	-2.6%
CC(=O)[C@@H]1CC[C@H]2[C@H]3CC[C@H]4C[C@@H](O)CC[C@]4(C)[C@@H]3CC[C@]12C	10.5%	-19.1%	>57	-2.8%
O=C1CSC2(CCN(CCCN3c4ccccc4Sc4ccc(Cl)cc43)CC2)N1	69.2%[5.75 µM]	7.0%[8 µM]	>57	-4.8%[5.75 µM]
Cc1noc(C)c1S(=O)(=O)N(CC(=O)NCc1ccc2c(c1)OCO2)c1ccc(C(C)C)cc1	-9.3%	5.01µM*	>57	6.4%
CCN1CCN(c2ncnc3ccc(Br)cc23)CC1	-7.5%	-14.7%	>57	-3.8%
CCN(CC)CCOc1ccc(Cc2ccccc2)cc1	65.4%	25.1µM*	>57	-1.2%
Cc1ccc2cccc(OC(=O)N(C)c3ccccc3)c2n1	33.4%	15.8µM*	.	3.8%
COc1ccc2[nH]cc(CCNC(=O)C3CCCNC3=O)c2c1 (centres undefined)	2.51µM*[single pt active]	-2.4%	>57	9.9%
COCC(=O)N1CCC2(CC1)CN(C(=O)Nc1ccc(OC)cc1)C2	-4.9%	5.2%	>57	2.0%
Cn1c(=O)c2cc(S(=O)(=O)NC(C(=O)Nc3cccnc3)c3ccccc3)ccc2n(C)c1=O (centres undefined)	3.98µM*[single pt active]	-8.2%	>57	10.6%
CCOc1ccc(C2CC(c3cccc(OC)c3)Nc3nc(N)nn32)cc1 (centres undefined)	80.2%	-4.6%	>57	10.2%
O=C(CSc1nnc(Cc2cc(=O)[nH]c(=O)[nH]2)n1-c1ccc(Cl)cc1)NCC1CCCO1 (centres undefined)	7.0%	3.8%	>57	-1.7%
O=c1c(-c2ccc(Cl)cc2)nc2cnc(N3CCNCC3)nc2n1-c1ccccc1	81.3%	-0.6%	>57	0.2%
CCn1c(SCC(=O)N2CCOCC2)nc(O)cc1=O	3.98µM*[single pt active]	-5.2%	>57	12.8%
Cc1c(-c2nc(N)nc(Nc3ccccc3)n2)oc2ccccc12	98.5%	12.6µM*	>57	-6.2%
O=C(NCc1cccnc1)c1cnn2ccccc12	3.98µM*	0.4%	>57	14.4%
CCc1ccccc1S(=O)(=O)Cc1ccc(C(=O)NCc2ccc3c(c2)OCO3)o1	3.98µM*[single pt active]	?	>57	5.9%
COCCCNC(=O)CCCn1c(=O)[nH]c2ccccc2c1=O	-8.9%	-9.5%	>57	-3.5%
CSc1ccc2c(c1)N(CC[C@H]1CCCCN1C)c1ccccc1S2	68.5%[12.8 µM]	10µM*	>57	0.8%[12.8 µM]
Cc1nc(NCc2ccccc2)c2nc(-c3ccccc3)n(C3CCN(Cc4ccccc4)C3)c2n1 (centres undefined)	70.5%	?	.	14.7%
CN1CCN(CCCNC(=O)c2ccc(CS(=O)(=O)c3ccc(Br)cc3)o2)CC1	21.9%	-1.9%	>57	9.7%
SMILES	AmpC nodet inh	Anthrax LT inh	SmPrx2 inh	AmpC inh det
COC(=O)C/C=C\[C@@H](C)[C@@H](/C=N\O[C@@H](C)CN1CCCc2nc(C)c(C)cc21)OC	.	2.9%[8 µM]	.	.
COc1ccc(NC(=O)CC2Oc3ccccc3NC2=O)cc1 (centres undefined)	3.98µM*[single pt active]	-4.8%	>57	9.0%
Cc1cc(N2CCOCC2)nc2ccc(NC(=O)C3CCC(C)CC3)cc12 (centres undefined)	100.3%	-2.1%	>57	-2.2%
Cc1nc2ccccc2c2oc(C(=O)NCCN3CCCCC3C)cc12 (centres undefined)	4.2%	7.94µM*	>57	1.3%
COc1cccc(-c2nccc(-n3ccnc3)n2)c1	10µM*	?	>57	12.6µM*
CC(=O)C1=C(C)NC(SCC(=O)c2ccc(Cl)c(Cl)c2)=C(C#N)C1c1ccco1 (centres undefined)	-3.5%	?	.	6.3%
